HPGD inh = blocks human HPGD enzyme activity | hit rate 4.3% among 150,000 | Potency, µM, without a hit: top-dose activity change, negative = inhibition, usual class: inhibitors | purified HPGD, NADH fluorescence kinetic, PGE2 substrate | P15428; also: potency is read from the fitted curve at half-maximal effect
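NADH formation kinetics: reaction with 30 uM PGE2 and 1 mM NAD+ (final), 20 nM enzyme, Tris-HCl pH 8 with Tween 20, after 15 min compound preincubation at room temperature. Fluorescence change, last versus first of five reads.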
PNC assembly inh = inhibitors of perinucleolar compartment assembly; PC3M PTB-GFP, PNC prevalence imaging, 16 h; stronger effect = lower value; activity change (PNC), negative = inhibition, % at 10 µM; hit rate 3.1% among 140,000;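 active = readout at or below -70, meaning at least 70% loss of cells showing the perinucleolar compartment, a nuclear body marking cancer cells; inconclusive = readout between -30 and a set limit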;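 also: plate controls were DMSO wells for no effect and camptothecin positive control wells for full effect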
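Read-out is percentage of cells bearing a perinucleolar compartment, from automated 20x imaging of fixed, Hoechst-stained PC3M PTB-GFP cells. Cells were seeded 4 h, then exposed 16 h to compound (23 nl of library stock) in duplicate plates.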
ALDH1A1 inh = ALDH1A1 (human) enzyme inhibition. P00352. Potency, µM (series often up to 75.3 µM), for the others: at the top dose activity, negative = inhibition, most hits filed as inhibitors. AID 1030. hit rate 7.3% among 220,000. Purified ALDH1A1, NADH fluorescence, propionaldehyde substrate;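 also: potency is read from the fitted curve at half-maximal effect; plate controls were no enzyme wells and a reference inhibitor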
Target sequence (P00352 whole entry, looked up): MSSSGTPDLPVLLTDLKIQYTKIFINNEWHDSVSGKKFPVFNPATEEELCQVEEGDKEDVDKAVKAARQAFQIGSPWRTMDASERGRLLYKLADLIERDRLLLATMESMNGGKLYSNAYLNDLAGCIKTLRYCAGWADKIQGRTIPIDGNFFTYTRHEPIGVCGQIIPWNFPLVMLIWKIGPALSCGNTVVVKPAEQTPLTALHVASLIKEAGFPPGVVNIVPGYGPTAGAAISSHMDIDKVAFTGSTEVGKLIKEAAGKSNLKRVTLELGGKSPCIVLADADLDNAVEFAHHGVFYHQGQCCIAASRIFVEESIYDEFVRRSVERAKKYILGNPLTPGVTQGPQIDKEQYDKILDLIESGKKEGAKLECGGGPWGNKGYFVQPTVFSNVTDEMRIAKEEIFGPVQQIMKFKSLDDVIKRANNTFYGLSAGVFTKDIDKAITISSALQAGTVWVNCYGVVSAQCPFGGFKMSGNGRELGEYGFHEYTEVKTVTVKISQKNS
12-hLO inh = 12-hLO (ALOX12) enzyme inhibition; P18054; hit rate 0.12% among 150,000; Potency, µM (top dose mostly 57.1 µM), without a hit: at the highest dose activity change, negative = inhibition, most hits filed as inhibitors; purified 12-hLO, xylenol orange hydroperoxide absorbance; active = well fitted curve in the direction sought with a large enough effect; inconclusive = small, poorly fitted or top-dose-only effect, or another doubt; inactive = no such curve, though single readings can be large; an effect the other way counts as inactive or inconclusive; also: potency is read from the fitted curve at half-maximal effect; nearly all actives have a fitted effect of over 55% in size
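Purified human 12hLO (150 nM final) was preincubated with compounds for 15 min at room temperature in 25 mM Hepes pH 7.0, 0.01% Triton X-100, then reacted with 40 uM arachidonic acid for 30 min. Hydroperoxide was detected with ferrous iron/xylenol orange.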
IMPase Li cell = cell-permeable IMPase inhibitors with lithium potentiation; CHO-M1 cells, IP1 TR-FRET (IP-One), carbachol + lithium; Potency, µM (series often up to 59.4 µM), without a hit: top-dose activity, negative = IMPase inhibition, hits mostly inhibitors; hit rate 0.35% among 210,000; AID 1457; active = well fitted curve in the direction sought with a large enough effect; inconclusive = small, poorly fitted or top-dose-only effect, or another doubt; inactive = no such curve, though single readings can be large; an effect the other way counts as inactive or inconclusive;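 also: IP1 builds up when IMPase is blocked and the TR-FRET signal falls; potency is read from the fitted curve at half-maximal effect; plate controls were basal vehicle for no effect and high inhibitor control for full effect; nearly all actives have a fitted effect of over 50% in size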
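CHO cells stably expressing M1 receptor (2000/well) were cultured 16–30 h, then exposed to compounds with a small lithium addition for 30 min at 37C. IP1 was measured by TR-FRET competition; AC50 from Hill fits.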
IMPase cell inh = cell-permeable inhibitors of inositol monophosphatase (IMPase); P97697; CHO-M1 cells, IP1 accumulation, HTRF TR-FRET ratio; inhibition (IP1 accumulation), % at 46.1 µM; 120,000 tested, under 10 active; active = well fitted curve in the direction sought with a large enough effect in the signal ratio, not every such curve was filed as active; inconclusive = small, poorly fitted or top-dose-only effect, or a change in a side signal; inactive = no such curve, though single readings can be large or run the other way; the % refers to the signal ratio;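 also: cells stimulated with carbachol in lithium chloride buffer; plate controls were DMSO basal wells for no effect and reference inhibitor wells for full effect; higher means more IMPase inhibition seen as more IP1 and lower FRET ratio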
Target sequence (P97697 whole entry, looked up): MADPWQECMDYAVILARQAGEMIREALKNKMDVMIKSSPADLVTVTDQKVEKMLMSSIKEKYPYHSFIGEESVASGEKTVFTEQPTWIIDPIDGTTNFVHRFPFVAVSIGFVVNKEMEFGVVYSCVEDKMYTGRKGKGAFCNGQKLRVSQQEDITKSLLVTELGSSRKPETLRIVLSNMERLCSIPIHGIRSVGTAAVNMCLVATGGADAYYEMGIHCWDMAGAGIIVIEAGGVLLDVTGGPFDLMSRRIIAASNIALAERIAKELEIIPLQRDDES
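Elevated IP1 in lysates lowers TR-FRET signal (665/620 ratio and 620 channel reported). Cells were CHO-M1, given carbachol (50 uM as added) plus 50mM LiCl, pH 7.4, 30 min, 37C; compounds titrated up to 46 uM; AC50 by Hill equation.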
The depositor's hits bear a star; ? = inconclusive; . = no result given; [ ] = remark or other dose. Shown are actives, neighbours in structure and some others; about 11% of the full set was active somewhere. Unless noted, calls follow the shape of the dose curve; as a rule, active = well fitted inhibition curve with a large enough effect (not every such curve was filed as active); inconclusive = small, poorly fitted or top-dose-only effect, or another doubt; inactive = no such curve, though single readings can be large or run the other way. Unless noted, % is scaled to controls: 0 for no effect and ±100 for the full control effect.

SMILES | HPGD inh | PNC assembly inh | ALDH1A1 inh | 12-hLO inh | IMPase Li cell | IMPase cell inh
CC(C)Nc1nnc(SCC(=O)Nc2ccc3c(c2)C(=O)c2ccccc2C3=O)s1 | -19.4% | ? | 7.94µM* | -8.5% | 11.7% | .
Cn1c(NC(=O)Cc2cccc3ccccc23)cc(=O)n(C)c1=O | . | . | 14.1µM* | . | -0.9% | .
Cc1nc(SC2CCOC2=O)c2c(C)c(C)sc2n1 (stereo not drawn) | -6.4% | 93.2 | 22.4µM* | 2.6% | 7.08µM* | ?
C=C(C)C1CCC(C)=C1CC(C)(C)/C=N\n1cnnc1 (stereo not drawn) | -13.7% | -20.0 | 22.4µM* | -1.9% | 14.7%[38.3 µM] | 7.6
CCOc1ccccc1OCCOCCN1CC(C)OC(C)C1 (stereo not drawn) | 0.8% | -87.4* | -9.6% | -3.2% | 2.8%[38.3 µM] | 4.3
Cc1ccc(S(=O)(=O)N2CCCC(c3nc(-c4ccc(C)o4)no3)C2)cc1 (stereo not drawn) | -23.2% | -22.1 | ? | -12.2% | 28.0%[38.3 µM] | 3.5
O=C(/C=C/c1ccco1)NC1CCCC1 | . | . | 22.4µM* | . | -0.2% | .
CC(C)(C)c1ccc(C(=O)Nc2cc(-c3nc4ccccc4o3)ccc2Cl)cc1 | . | . | . | . | . | -4.6
Cc1ccc(C(=O)CC2(O)C(=O)N(Cc3ccccc3)c3ccccc32)c(C)c1 (stereo not drawn) | . | . | . | . | . | 8.1
Cc1ccc(C2Nc3ccc4ccccc4c3C3=C2C(=O)CC(C)(C)C3)o1 (stereo not drawn) | ? | ? | ? | -0.4% | 3.4% | 3.1
CCOC(=O)c1sc(NC(=O)C(C)Oc2ccc(OC)cc2)c(C(=O)OCC)c1C (stereo not drawn) | . | . | . | . | . | -16.4
CCN(CC)CCCn1c(-c2ccccc2)nc2c(N3CCOCC3)nc(C)nc21 | ? | . | ? | 0.8% | -0.3% | .
CN(C)c1ccc(CNC2CC(C)(C)NC(C)(C)C2)cc1 | -9.6% | 50.9 | ? | 6.2% | 30.7%[38.3 µM] | -0.1
COc1cc(NC(=O)CSc2nnnn2Cc2ccccc2)cc(OC)c1 | . | . | -4.7% | . | 8.9% | .
[Cu].[O-]/N=C1/C(=[OH+])Nc2ccccc21.[O-]Nc1c(O)[nH]c2ccccc12 | . | . | . | -3.5%[11.4 µM] | . | .
Cc1cc(F)ccc1NCc1ccccc1[N+](=O)[O-] | . | . | 0.631µM* | . | 19.5% | .
CC(=O)c1c(C)oc2ccc(N(C(=O)Oc3ccccc3)S(=O)(=O)c3ccc(Br)cc3)cc12 | . | . | . | . | . | 5.8
Cc1ccc(N2CN(Cc3ccco3)CNC2=S)cc1 | . | . | ? | . | -2.5% | .
CC(C)c1ccc(OCc2nc(-c3ccccn3)no2)c(Br)c1 | ? | -0.8 | -8.7% | -9.4% | 9.4%[38.3 µM] | 2.7
O=C(CN1CCN(c2ccc(F)cc2)CC1)Nc1ccccc1[N+](=O)[O-] | . | . | -6.6% | . | 9.7% | .
CCN(Cc1ccccc1)c1ccc(/C=C(\C#N)c2ccccn2)cc1 | . | ? | 14.1µM* | 5.1% | . | 0.0
CCC(C)NC(=O)Nc1ccc(C)cc1C (stereo not drawn) | . | . | 0.1% | . | 3.1% | .
O=C(O)c1cc(-n2nnnc2SCc2ccccc2F)ccc1Cl | . | . | 10µM* | . | 14.5% | .
COc1ccc(NC(=O)c2ccco2)cc1NC(=O)c1ccc(OC(C)C)cc1 | . | . | . | . | . | 7.5
CN1C(c2ccc(F)cc2)=CS/C1=C(/C#N)c1nnc(N2CCOCC2)n1-c1ccccc1 | -2.6% | 29.4 | 0.794µM* | 0.6% | 3.0% | .
SMILES | HPGD inh | PNC assembly inh | ALDH1A1 inh | 12-hLO inh | IMPase Li cell | IMPase cell inh
Cc1ccccc1N1CCN(CCCN2C(=O)CC(=C(c3ccccc3)c3ccccc3)C2=O)CC1 | ? | 20.6 | 17.8µM* | -8.4% | 45.6%[38.3 µM] | -2.4
Cc1cc(S(=O)(=O)Nc2ccccc2C(=O)O)ccc1Cl | -8.6% | -116.6* | 12.4% | -0.5% | -6.2%[38.3 µM] | 3.5
O=C(c1ccco1)N1CCN(Cc2nnnn2CC2CCCO2)CC1 (stereo not drawn) | . | . | 20µM* | . | -1.0% | .
Cc1cc(=O)oc2cc(OC(=O)CCN3C(=O)c4ccccc4C3=O)ccc12 | ? | -7.5 | ? | -10.5% | 8.91µM* | -20.7
C=CCc1ccc(OCCCCN2CCC(C)CC2)c(OC)c1 | -4.0% | ? | -12.1% | -4.2% | 1.4% | .
Cc1ccc(S(=O)(=O)Oc2ccc(/C=N/NC(=O)c3cccnc3)cc2)cc1 | . | . | 12.6µM* | . | 20.1% | .
O=C(COc1ccc(/C=N/NS(=O)(=O)c2ccccc2)cc1)Nc1ccc(F)cc1 | . | 12.2 | -2.9% | -7.2% | . | 2.4
Cc1nn(-c2ccccc2)c(C)c1C(=O)OCC(=O)NCc1ccco1 | -17.1% | -9.3 | 22.4µM* | 2.0% | 23.0%[38.3 µM] | -3.5
COC(=O)C1=C(C)Nc2nnnn2C1c1ccco1 (stereo not drawn) | ? | -3.2 | 10µM* | -3.0% | -5.1%[38.3 µM] | -7.1
CC1=N/C(=C\c2ccc(OC(C)C)cc2)C(=O)N1c1ccc(C(=O)O)cc1 | 15.8µM* | -1.6 | -7.8% | 1.7% | -1.7% | .
CS(=O)(=O)Nc1cccc(-c2nc(NCCN3CCOCC3)c3ccccc3n2)c1 | -6.8% | . | -1.1% | 0.9% | -5.4% | .
O=C(CSc1nnnn1Cc1ccccc1)Nc1ccc2c(c1)OCCO2 | -14.0% | -9.8 | 8.91µM* | -5.0% | -34.6%[38.3 µM] | 2.3[9.22 µM]
COc1ccc(-c2c(C#N)c(SCC(N)=O)nc3c2CCCC3)cc1 | 0.3% | 86.2 | ? | -7.9% | ? | 1.2
COc1ccc(OC)c(/C=N/NC(=O)c2cc3c(OC)c(OC)ccc3[nH]2)c1 | -17.3% | -112.4* | -13.5% | -1.5% | 5.4% | .
COc1ccccc1OCCCn1cc(C#N)c2ccccc21 | -22.7% | -82.2* | -12.5% | -9.8% | -4.4%[38.3 µM] | 12.9
Cc1[nH]n(C(N)=S)c(=O)c1C(c1ccccc1)C(C#N)C#N (stereo not drawn) | -8.7% | 24.2 | 31.6µM* | -22.1% | -1.0%[38.3 µM] | -0.3
O=C(CSc1nnc(NC2CCCCC2)s1)Nc1ccc2c(c1)C(=O)c1ccccc1C2=O | . | . | 12.6µM* | . | 2.2% | .
O=C(O)c1ccc(N2CCCCC2)cc1 | -14.3% | 12.4 | 1.8% | -3.3% | 3.4%[38.3 µM] | 18.9
CCOc1cccc(N2C(=O)CC(N(CCc3ccc(OC)c(OC)c3)C(=O)CC)C2=O)c1 (stereo not drawn) | -2.3% | ? | -0.2% | 2.2% | 4.6%[38.3 µM] | -0.4
O=C(c1ccc2c(=O)n(C3CCCC3)c(=S)[nH]c2c1)N1CCCCCC1 | . | . | ? | . | -4.0% | .
CCc1nnc(NC(=O)CCNC(=O)c2ccccc2Cl)s1 | . | . | 2.1% | . | 2.6% | .
Cc1cc(NC(=S)Nc2ccccc2)ccc1Br | -4.4% | 31.4 | -1.4% | -8.3% | -4.7%[38.3 µM] | -14.7
COc1ccccc1NC(=O)COc1ccc(/C=N/NS(=O)(=O)c2ccc(C)cc2)cc1 | 15.8µM* | ? | ? | -18.7% | 13.6%[38.3 µM] | ?
Cc1ccc(O)c(N=NC2=C(O)CC(C)(C)CC2=O)c1 | -18.5% | ? | 6.31µM* | -5.3% | 23.1% | .
